Reference: PubChem BioAssay (NCATS)
Records with an inconclusive call do not appear. Where a call stands in place of a potency, no number is given. Values without a mark were called inactive. Calls of active or inactive are those of the source. The call rests on the fitted dose curve; in most records, active means well fitted curve in the direction sought with a large enough effect; inconclusive means small, poorly fitted or top-dose-only effect, or another doubt; inactive means no such curve, though single readings can be large; an effect the other way counts as inactive or inconclusive.

Assays:
[1] = qHTS of pediatric cancer cell lines to identify multiple opportunities for drug repurposing: Primary screen for DAOY cells (AID 1347090); further: series mostly up to about 46 µM; nearly all actives have a fitted effect of over 55% in size
How it was run: (§1)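 Eight- or eleven-point concentration series, 48 h treatment at 37 degrees C in growth media; readout CellTiter-Glo luminescence. Potency and efficacy were taken from the concentration-response curves.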

[2] = qHTS of pediatric cancer cell lines to identify multiple opportunities for drug repurposing: Primary screen for SJ-GBM2 cells (AID 1347091)
How it was run: as §1

[3] = qHTS of pediatric cancer cell lines to identify multiple opportunities for drug repurposing: Primary screen for A673 cells (AID 1347092); further: nearly all actives have a fitted effect of over 45% in size; further: potency means the concentration at half of the fitted maximal effect
How it was run: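 A673 cells (500-1,000 cells/well) were treated 48 hours at 37 degrees C with compounds at 11-point (0.78 nM to 46 µM) or 8-point (0.59 nM to 46 µM) dilutions. Viability read by CellTiter-Glo luminescence; concentration-response curves fitted.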

[4] = qHTS of pediatric cancer cell lines to identify multiple opportunities for drug repurposing: Primary screen for SK-N-MC cells (AID 1347093); further: potency means the concentration at half of the fitted maximal effect
How it was run: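 Metabolically active cells were quantified by ATP-dependent luminescence (CellTiter-Glo, 15 min at room temperature) following 48 h treatment. Cells had been plated at 500-1,000 per well and settled for 5 h beforehand.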

[5] = qHTS of pediatric cancer cell lines to identify multiple opportunities for drug repurposing: Primary screen for BT-37 cells (AID 1347094); further: series mostly up to about 57 µM
How it was run: (§2)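 500-1,000 cells/well; 5 h pre-incubation 37 °C/5% CO2; compound pinned; 48 h; CellTiter-Glo, 15 min RT; luminescence. MIPE 11-pt from 0.78 nM, NPC 8-pt from 0.59 nM final. Bortezomib 2.3 µM final as positive control.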

[6] = qHTS of pediatric cancer cell lines to identify multiple opportunities for drug repurposing: Primary screen for NB-EBc1 cells (AID 1347095)
How it was run: as §2

[7] = qHTS of pediatric cancer cell lines to identify multiple opportunities for drug repurposing: Primary screen for U-2 OS cells (AID 1347096); further: nearly all actives have a fitted effect of over 50% in size
How it was run: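 Cells (500-1,000/well) in growth media were settled 5 h at 37 degrees C, then given compounds for 48 h. Viability was read as CellTiter-Glo luminescence. Primary runs used MIPE at 11 points (0.78 nM-46 µM) and NPC at 8 points (0.59 nM-46 µM); follow-ups used 11 points.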

[8] = qHTS of pediatric cancer cell lines to identify multiple opportunities for drug repurposing: Primary screen for SK-N-SH cells (AID 1347098);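 further: DMSO served as neutral control and bortezomib at 2.3 µM as positive control; nearly all actives have a fitted effect of over 65% in size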
How it was run: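 Cells (500-1,000/well) rested 5 h, then received compounds for 48 h; metabolically active cells were measured by CellTiter-Glo luminescence. Final concentrations spanned up to 46 µM (MIPE, 11-point) or 0.59 nM-46 µM (NPC, 8-point) in primary screens, 11-point in follow-ups.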

[9] = qHTS of pediatric cancer cell lines to identify multiple opportunities for drug repurposing: Primary screen for NB1643 cells (AID 1347099); further: nearly all actives have a fitted effect of over 50% in size; further: potency means the concentration at half of the fitted maximal effect
How it was run: as §2

[10] = qHTS of pediatric cancer cell lines to identify multiple opportunities for drug repurposing: Primary screen for Saos-2 cells (AID 1347097); further: nearly all actives have a fitted effect of over 40% in size
How it was run: as §2

| Structure (SMILES) | Potency [1] | Potency [2] | Potency [3] | Potency [4] | Potency [5] | Potency [6] | Potency [7] | Potency [8] | Potency [9] | Potency [10] |
| --- | --- | --- | --- | --- | --- | --- | --- | --- | --- | --- |
| O=C(Oc1ccccc1C(=O)O)c1ccccc1O | inactive | inactive | inactive | inactive | inactive | inactive | inactive | inactive | inactive |  |
| CC12CCC(CC1)C(C)(C)O2 | inactive | inactive | inactive | inactive | inactive | inactive | inactive | inactive | inactive |  |
| O=C(O)c1ccccn1 | inactive | inactive | inactive | inactive | inactive | inactive | inactive |  | inactive |  |
| CC(C)(C(=O)O)c1ccc(C(O)CCCN2CCC(C(O)(c3ccccc3)c3ccccc3)CC2)cc1 (stereo not given) | inactive | inactive | inactive | inactive | inactive | inactive | inactive | inactive | inactive |  |
| O=c1cc[nH]c(=S)[nH]1 | inactive | inactive | 1 nM (active) | 2660 nM (active) | inactive | inactive | inactive | inactive | 1 nM (active) |  |
| CC1=C(CC(=O)O)c2cc(F)ccc2/C1=C\c1ccc(S(C)(=O)=O)cc1 | inactive | inactive | inactive | inactive | inactive | inactive | inactive |  | inactive |  |
| COc1ccc2cc1Oc1cc3c(cc1OC)CC[N+](C)(C)[C@H]3Cc1ccc(cc1)Oc1c(OC)c(OC)cc3c1[C@@H](C2)[N+](C)(C)CC3 | inactive | inactive | inactive | inactive | inactive | inactive | inactive | inactive | inactive |  |
| C#CCN(C)Cc1ccccc1 | inactive | inactive | inactive | inactive | inactive | inactive | inactive | inactive | inactive |  |
| OCC(O)CN1CCN(c2ccccc2)CC1 (stereo not given) | inactive | inactive | inactive | inactive | inactive | inactive | inactive | inactive | inactive |  |
| CC1(C)OC(=O)NC1=O | inactive | inactive | inactive | inactive | inactive | inactive | inactive | inactive | inactive | inactive |
| CO/N=C(\C(=O)N[C@@H]1C(=O)N2C(C(=O)O)=C(CSc3nc(=O)c(O)nn3C)CS[C@H]12)c1csc(N)n1 | inactive | inactive | inactive | inactive | inactive | inactive | inactive | inactive | inactive | inactive |
| O=c1cc[nH]c(=O)[nH]1 | inactive | inactive | inactive | inactive | inactive | inactive | inactive | inactive | inactive | inactive |
| C[C@H](NC(CCc1ccccc1)C(=O)O)C(=O)N1CCC[C@H]1C(=O)O (stereo not given in full) | inactive | inactive | inactive | inactive | inactive | inactive | inactive | inactive | inactive |  |
| CC(=O)CCC(=O)O | inactive | inactive | inactive | inactive | inactive | inactive | inactive | inactive | inactive | inactive |
| O=S(=O)(O)NC1CCCCC1 | inactive | inactive | inactive | inactive | inactive | inactive | inactive | inactive | inactive | inactive |
| O=C1O[C@H]([C@@H](O)CO)C(O)=C1O | inactive | inactive | inactive | inactive | inactive | inactive | inactive | inactive | inactive | inactive |
| Nc1ccc(S(=O)(=O)Nc2ccccc2)cc1 | inactive | inactive | inactive | inactive | inactive | inactive | inactive | inactive | inactive |  |
| CC(=O)Nc1ccc(/C=N/NC(N)=S)cc1 | inactive | inactive | inactive | inactive | inactive | inactive | inactive | inactive | inactive | inactive |
| Cc1cc(CC(=O)O)n(C)c1C(=O)c1ccc(Cl)cc1 | inactive | inactive | inactive | inactive | inactive | inactive | inactive | inactive | inactive |  |
| O=Cc1ccccc1C=O | inactive | inactive | inactive | inactive | inactive | inactive | inactive | inactive | inactive | inactive |
| CC(C)C(=O)c1c(C(C)C)nn2ccccc12 | inactive | inactive | inactive | inactive | inactive | inactive | inactive | inactive | inactive |  |
| Nc1ccc(S(=O)(=O)Nc2nccs2)cc1 | inactive | inactive | inactive | inactive | inactive | inactive | inactive | inactive | inactive | inactive |
| CC[C@@]1(c2ccccc2)NC(=O)N(C)C1=O | inactive | inactive | inactive | inactive | inactive | inactive | inactive | inactive | inactive | inactive |
